± gives the standard deviation of the averaged measurements.
Experiments:
[1] = test system: DLD1; experiment: cell viability (CellTiter-Glo) relative to plate median (fraction of plate median); higher = more viable cells; conditions: 5 µM; treatment time 24 h; reporter: 7TFP
Method in brief: (§1)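 Library compounds were added at a final concentration of 5 µM for 24 h to colorectal cancer cells stably transduced with a lentiviral TCF/Wnt firefly luciferase reporter. Reported values are firefly luciferase or CellTiterGlo luminescence, normalised per well to the plate median. Each value averages two independent replicates.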

[2] = test system: HCT116; experiment: as above; conditions: 5 µM; treatment time 24 h; reporter: TCF4/Wnt
Method in brief: as §1

[3] = test system: SW480; experiment: as above; conditions: 5 µM; treatment time 24 h; reporter: 7TFP
Method in brief: as §1

[4] = test system: DLD1; experiment: TCF/Wnt firefly luciferase reporter signal relative to plate median (fraction of plate median); higher = higher Wnt reporter signal; conditions: 5 µM; treatment time 24 h; reporter: 7TFP
Method in brief: as §1

[5] = test system: SW480; experiment: as above; conditions: 5 µM; treatment time 24 h; reporter: 7TFP
Method in brief: as §1

Structure (SMILES): CO/N=C(\C(=O)N[C@@H]1C(=O)N2C(C(=O)OC(C)OC(C)=O)=C(COC(N)=O)CS[C@H]12)c1ccco1 (stereo not given in full)
- cell viability [1]: 1.03
- cell viability [2]: 1.05 ± 0.079
- cell viability [3]: 0.9685 ± 0.005
- TCF/Wnt firefly luciferase reporter signal [4]: 0.981 ± 0.027
- TCF/Wnt firefly luciferase reporter signal [5]: 1

Structure (SMILES): COc1ccc(-c2oc3ccccc3c(=O)c2O)cc1OC
- cell viability [1]: 0.969 ± 0.087
- cell viability [2]: 0.912 ± 0.024
- cell viability [3]: 1.05
- TCF/Wnt firefly luciferase reporter signal [4]: 0.923 ± 0.0099
- TCF/Wnt firefly luciferase reporter signal [5]: 1.18 ± 0.028

Structure (SMILES): C=CCSCC1Nc2cc(Cl)c(S(N)(=O)=O)cc2S(=O)(=O)N1 (stereo not given)
- cell viability [1]: 1.07 ± 0.042
- cell viability [2]: 1.11 ± 0.085
- cell viability [3]: 1.03 ± 0.021
- TCF/Wnt firefly luciferase reporter signal [4]: 1.06 ± 0.071
- TCF/Wnt firefly luciferase reporter signal [5]: 1.02 ± 0.028

Structure (SMILES): CCOc1ccc(NC(C)=O)cc1
- cell viability [1]: 0.956 ± 0.12
- cell viability [2]: 1.065 ± 0.0071
- cell viability [3]: 1 ± 0.021
- TCF/Wnt firefly luciferase reporter signal [4]: 1.01 ± 0.08
- TCF/Wnt firefly luciferase reporter signal [5]: 1.06 ± 0.05

Structure (SMILES): CCCOc1ccccc1-c1nc2[nH]nnc2c(=O)[nH]1
- cell viability [1]: 0.985 ± 0.035
- cell viability [2]: 0.973 ± 0.14
- cell viability [3]: 0.909 ± 0.058
- TCF/Wnt firefly luciferase reporter signal [4]: 1.01 ± 0.064
- TCF/Wnt firefly luciferase reporter signal [5]: 0.951 ± 0.084

Structure (SMILES): C=CCSSSCC=C
- cell viability [1]: 1.05 ± 0.09
- cell viability [2]: 1.09 ± 0.014
- cell viability [3]: 0.99 ± 0.042
- TCF/Wnt firefly luciferase reporter signal [4]: 1.02 ± 0.073
- TCF/Wnt firefly luciferase reporter signal [5]: 0.874 ± 0.013

Structure (SMILES): CC(C)NCC(O)c1ccc2ccccc2c1 (stereo not given)
- cell viability [1]: 0.986 ± 0.035
- cell viability [2]: 1.01 ± 0.042
- cell viability [3]: 0.977 ± 0.0042
- TCF/Wnt firefly luciferase reporter signal [4]: 0.962 ± 0.097
- TCF/Wnt firefly luciferase reporter signal [5]: 1 ± 0.069

Structure (SMILES): O=C(O)CCc1nc(-c2ccccc2)c(-c2ccccc2)o1
- cell viability [1]: 0.846 ± 0.15
- cell viability [2]: 0.999 ± 0.13
- cell viability [3]: 0.963 ± 0.02
- TCF/Wnt firefly luciferase reporter signal [4]: 0.915 ± 0.03
- TCF/Wnt firefly luciferase reporter signal [5]: 0.952 ± 0.032

Structure (SMILES): CO[C@@]1(NC(=O)Cc2cccs2)C(=O)N2C(C(=O)O)=C(COC(N)=O)CS[C@@H]21
- cell viability [1]: 1.06 ± 0.078
- cell viability [2]: 1.08 ± 0.2
- cell viability [3]: 0.968 ± 0.023
- TCF/Wnt firefly luciferase reporter signal [4]: 1.07 ± 0.11
- TCF/Wnt firefly luciferase reporter signal [5]: 0.887 ± 0.021

Structure (SMILES): C=CC(C1=CC(=O)C=CC1=O)c1ccccc1 (stereo not given)
- cell viability [1]: 0.965 ± 0.064
- cell viability [2]: 0.884 ± 0.098
- cell viability [3]: 0.943 ± 0.038
- TCF/Wnt firefly luciferase reporter signal [4]: 0.885 ± 0.022
- TCF/Wnt firefly luciferase reporter signal [5]: 0.984 ± 0.037

Structure (SMILES): Cc1coc2c1C(=O)C(=O)c1c-2ccc2c1CCCC2(C)C
- cell viability [1]: 1.03 ± 0.043
- cell viability [2]: 0.999 ± 0.016
- cell viability [3]: 1.05 ± 0.028
- TCF/Wnt firefly luciferase reporter signal [4]: 0.785 ± 0.064
- TCF/Wnt firefly luciferase reporter signal [5]: 0.994 ± 0.14

Structure (SMILES): O=c1oc2c(O)c(O)cc3c(=O)oc4c(O)c(O)cc1c4c23
- cell viability [1]: 1.03 ± 0.028
- cell viability [2]: 1.125 ± 0.0071
- cell viability [3]: 1.11 ± 0.028
- TCF/Wnt firefly luciferase reporter signal [4]: 0.971 ± 0.055
- TCF/Wnt firefly luciferase reporter signal [5]: 1.045 ± 0.0071

Structure (SMILES): O=C(O)c1ccccc1
- cell viability [1]: 1.06 ± 0.096
- cell viability [2]: 1.02 ± 0.021
- cell viability [3]: 1.02 ± 0.014
- TCF/Wnt firefly luciferase reporter signal [4]: 1.12 ± 0.071
- TCF/Wnt firefly luciferase reporter signal [5]: 0.951 ± 0.037

Structure (SMILES): O=C1OCCN1/N=C/c1ccc([N+](=O)[O-])o1
- cell viability [1]: 0.984 ± 0.023
- cell viability [2]: 1.05 ± 0.028
- cell viability [3]: 0.999 ± 0.0014
- TCF/Wnt firefly luciferase reporter signal [4]: 1.1 ± 0.078
- TCF/Wnt firefly luciferase reporter signal [5]: 1.05 ± 0.078

Structure (SMILES): CC(=O)N(O)CCCCCNC(=O)CCC(=O)N(O)CCCCCNC(=O)CCC(=O)N(O)CCCCCN
- cell viability [1]: 0.987 ± 0.015
- cell viability [2]: 0.95 ± 0.032
- cell viability [3]: 0.89 ± 0.073
- TCF/Wnt firefly luciferase reporter signal [4]: 0.869 ± 0.067
- TCF/Wnt firefly luciferase reporter signal [5]: 1.06 ± 0.021

Structure (SMILES): CC1(C)O[C@@H]2C[C@H]3[C@@H]4CCC5=CC(=O)C=C[C@]5(C)[C@H]4[C@@H](O)C[C@]3(C)[C@]2(C(=O)CO)O1
- cell viability [1]: 0.999 ± 0.03
- cell viability [2]: 1.06 ± 0.05
- cell viability [3]: 0.977 ± 0.033
- TCF/Wnt firefly luciferase reporter signal [4]: 0.979 ± 0.086
- TCF/Wnt firefly luciferase reporter signal [5]: 0.9755 ± 0.0078

Structure (SMILES): O=c1c(-c2ccc(O)cc2)coc2cc(O)ccc12
- cell viability [1]: 1.01
- cell viability [2]: 0.9665 ± 0.0021
- cell viability [3]: 0.902 ± 0.0042
- TCF/Wnt firefly luciferase reporter signal [4]: 0.978 ± 0.059
- TCF/Wnt firefly luciferase reporter signal [5]: 0.971 ± 0.025

Structure (SMILES): CCC(O)CC1CCC(C(C)C(=O)OC(C)CC2CCC(C(C)C(=O)O)O2)O1 (stereo not given) [Bonactin]
- cell viability [1]: 0.944 ± 0.027
- cell viability [2]: 0.941 ± 0.11
- cell viability [3]: 0.974 ± 0.0014
- TCF/Wnt firefly luciferase reporter signal [4]: 0.962 ± 0.054
- TCF/Wnt firefly luciferase reporter signal [5]: 0.87 ± 0.12

Structure (SMILES): CN(C)/N=N/c1[nH]cnc1C(N)=O
- cell viability [1]: 0.982 ± 0.015
- cell viability [2]: 0.986 ± 0.02
- cell viability [3]: 0.971 ± 0.0099
- TCF/Wnt firefly luciferase reporter signal [4]: 1.06 ± 0.11
- TCF/Wnt firefly luciferase reporter signal [5]: 1.06 ± 0.11

Structure (SMILES): CC(=O)OCC1=C(C(=O)O)N2C(=O)[C@@H](NC(=O)Cc3cccs3)[C@H]2SC1
- cell viability [1]: 1.05 ± 0.021
- cell viability [2]: 1.06 ± 0.021
- cell viability [3]: 1.03 ± 0.028
- TCF/Wnt firefly luciferase reporter signal [4]: 0.953 ± 0.016
- TCF/Wnt firefly luciferase reporter signal [5]: 1 ± 0.028

Structure (SMILES): CCCCOc1ccc(C(=O)CCN2CCCCC2)cc1
- cell viability [1]: 0.832 ± 0.12
- cell viability [2]: 0.87 ± 0.033
- cell viability [3]: 0.931 ± 0.045
- TCF/Wnt firefly luciferase reporter signal [4]: 1.09 ± 0.23
- TCF/Wnt firefly luciferase reporter signal [5]: 1.17 ± 0.092

Structure (SMILES): COc1cc(O)c(C(=O)/C=C/c2ccc(OC)c(O)c2)c(OC)c1
- cell viability [1]: 1.06 ± 0.098
- cell viability [2]: 0.975 ± 0.093
- cell viability [3]: 1.1 ± 0.042
- TCF/Wnt firefly luciferase reporter signal [4]: 0.975 ± 0.064
- TCF/Wnt firefly luciferase reporter signal [5]: 0.8395 ± 0.00071

Structure (SMILES): CCCC(=O)Nc1ncnc2c1ncn2[C@@H]1O[C@@H]2COP(=O)(O)O[C@H]2[C@H]1OC(=O)CCC
- cell viability [1]: 0.945 ± 0.055
- cell viability [2]: 0.957 ± 0.026
- cell viability [3]: 0.987 ± 0.0071
- TCF/Wnt firefly luciferase reporter signal [4]: 1.11 ± 0.17
- TCF/Wnt firefly luciferase reporter signal [5]: 1.09 ± 0.014

Structure (SMILES): CC(=O)CC(c1ccccc1)c1c(O)c2ccccc2oc1=O (stereo not given)
- cell viability [1]: 1.02 ± 0.056
- cell viability [2]: 1.14 ± 0.078
- cell viability [3]: 0.989 ± 0.073
- TCF/Wnt firefly luciferase reporter signal [4]: 0.935 ± 0.062
- TCF/Wnt firefly luciferase reporter signal [5]: 1.12 ± 0.028

Structure (SMILES): O=C1NCC2(CCN(CCc3ccccc3)CC2)O1
- cell viability [1]: 0.8925 ± 0.0021
- cell viability [2]: 1.06 ± 0.078
- cell viability [3]: 0.963 ± 0.018
- TCF/Wnt firefly luciferase reporter signal [4]: 1.05 ± 0.095
- TCF/Wnt firefly luciferase reporter signal [5]: 1.01 ± 0.062

Structure (SMILES): CN(C)c1ccc(O)c2c1C[C@H]1C[C@H]3[C@H](N(C)C)C(O)=C(C(N)=O)C(=O)[C@@]3(O)C(O)=C1C2=O
- cell viability [1]: 0.991 ± 0.0099
- cell viability [2]: 1.03 ± 0.09
- cell viability [3]: 0.943 ± 0.048
- TCF/Wnt firefly luciferase reporter signal [4]: 1.05 ± 0.042
- TCF/Wnt firefly luciferase reporter signal [5]: 1.08 ± 0.085

Structure (SMILES): COc1ccc([C@@H]2CC(=O)c3c(O)cc(O[C@@H]4O[C@H](CO[C@@H]5O[C@@H](C)[C@H](O)[C@@H](O)[C@H]5O)[C@@H](O)[C@H](O)[C@H]4O)cc3O2)cc1O
- cell viability [1]: 0.995 ± 0.0014
- cell viability [2]: 0.973 ± 0.038
- cell viability [3]: 1.02 ± 0.014
- TCF/Wnt firefly luciferase reporter signal [4]: 1.04 ± 0.17
- TCF/Wnt firefly luciferase reporter signal [5]: 0.988 ± 0.031

Structure (SMILES): CCOC(=O)Nc1nc2ccccc2[nH]1
- cell viability [1]: 1.03 ± 0.028
- cell viability [2]: 0.887 ± 0.016
- cell viability [3]: 1.06 ± 0.035
- TCF/Wnt firefly luciferase reporter signal [4]: 0.971 ± 0.056
- TCF/Wnt firefly luciferase reporter signal [5]: 0.959 ± 0.0057

Structure (SMILES): O=C(O)c1cc(=O)c2c(OCC(O)COc3cccc4oc(C(=O)O)cc(=O)c34)cccc2o1
- cell viability [1]: 1.04 ± 0.06
- cell viability [2]: 0.9275 ± 0.0021
- cell viability [3]: 1.09 ± 0.13
- TCF/Wnt firefly luciferase reporter signal [4]: 0.902 ± 0.036
- TCF/Wnt firefly luciferase reporter signal [5]: 1.01 ± 0.081

— the supplement of paper PMC6522484
